Reference: PubChem BioAssay AID493170 (National Center for Advancing Translational Sciences (NCATS), 2011)
Records with an inconclusive call do not appear. Where a call stands in place of a potency, no number is given. Activity calls are given as the source filed them. Calls follow the shape of the dose curve; as a rule, active = well fitted inhibition curve with a large enough effect; inconclusive = small, poorly fitted or top-dose-only effect, or effect the other way; inactive = flat fitted curve, though single readings scatter.

target: Ubiquitin carboxyl-terminal hydrolase 2 (Homo sapiens) (UniProt O75604); assay: Ub-rhodamine 110 based assay for inhibitors Ubiquitin-specific Protease USP2a; conditions: USP2a Ub-rhodamine110 cleavage, fluorescence; series mostly up to 38.3 µM; also: nearly all actives have a fitted effect of over 50% in size
In short: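 Kinetic fluorescence (485/531 nm) read each minute over 7 min after adding Ub-Rhod110 (150 nM final) to USP2a (5 nM final). The enzyme had 30 min RT exposure to compounds beforehand in Tris pH 8.0 buffer with CaCl2, CHAPS and beta-ME.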
Potency is read from the fitted curve at half-maximal effect.

Ubiquitin carboxyl-terminal hydrolase 2 (Homo sapiens), sequence (O75604 whole entry, looked up): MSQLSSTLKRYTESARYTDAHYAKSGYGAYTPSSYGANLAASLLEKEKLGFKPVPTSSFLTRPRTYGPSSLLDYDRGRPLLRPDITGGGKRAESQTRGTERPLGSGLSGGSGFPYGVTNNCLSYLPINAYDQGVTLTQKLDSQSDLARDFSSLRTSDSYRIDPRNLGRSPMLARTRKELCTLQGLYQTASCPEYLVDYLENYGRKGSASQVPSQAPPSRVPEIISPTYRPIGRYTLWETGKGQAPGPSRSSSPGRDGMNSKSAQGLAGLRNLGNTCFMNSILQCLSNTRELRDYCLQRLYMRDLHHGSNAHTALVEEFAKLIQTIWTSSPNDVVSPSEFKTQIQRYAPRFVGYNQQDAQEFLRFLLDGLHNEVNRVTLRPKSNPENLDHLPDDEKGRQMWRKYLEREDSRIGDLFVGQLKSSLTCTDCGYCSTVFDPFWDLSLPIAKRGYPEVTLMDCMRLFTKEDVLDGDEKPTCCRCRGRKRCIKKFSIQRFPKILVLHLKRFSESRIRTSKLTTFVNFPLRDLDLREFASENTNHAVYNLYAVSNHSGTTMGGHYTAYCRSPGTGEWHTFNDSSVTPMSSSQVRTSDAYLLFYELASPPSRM

| SMILES | Potency |
| --- | --- |
| Cc1nc2cc3ccccc3cc2c(=O)[nH]1 | inactive |
| O=C(Cc1cc(=O)[nH]c(=O)[nH]1)NCC1CCCO1 (centres undefined) | inactive |
| COc1ccc(C(=O)N/C(=C\c2cccs2)C(=O)N2CCN(C)CC2)cc1OC | inactive |
| O=C(Nc1cccc(C(F)(F)F)c1)/C(=C\c1ccco1)NC(=O)c1cccs1 | inactive |
| Cn1nnnc1Sc1ncnc2scc(-c3ccc4c(c3)OCO4)c12 | inactive |
| Fc1ccc(-c2nnn(Cc3nc4ccccc4s3)n2)cc1 | inactive |
| CN(c1cccc(NC(=O)Nc2cccc(Cl)c2)c1)S(C)(=O)=O | inactive |
| CCCCCc1ccc(OCCOCCn2c[n+](C)c3ccccc32)c(CCCCC)c1 | inactive |
| O=[N+]([O-])c1cc(-c2nnc(Nc3ccccc3)c3ccccc23)ccc1N1CCOCC1 | inactive |
| Cc1[nH]c2ccccc2c1C(c1ccccn1)c1c(C)[nH]c2ccccc12 | inactive |
| COc1ccccc1C(=O)n1nc(-c2cccnc2)nc1NCc1ccccc1 | inactive |
| Cn1ccc(=Nc2ccc(NC(=O)c3ccc(N=c4ccn(C)c5ccc([N+](=O)[O-])cc45)cc3)cc2)cc1 | inactive |
| C#CCOCCOCCOCCNc1nc(N2CCN(C(=O)CCCCCCCCCCNC(=O)Cn3cc(CCCCCN)nn3)CC2)nc(N2CCN(C(=O)CCCCCCCCCCNC(=O)Cn3cc(CCCCCN)nn3)CC2)n1 | inactive |
| Cc1c(O)c(CN2CCCC2)cc2c3c(c(=O)oc12)CCC3 | inactive |
| O=C(C[n+]1cccc(C(=O)N/N=C/c2ccc(Br)cc2)c1)c1ccccc1 | inactive |
| COC(=O)CC1Oc2ccc(C)cc2NC1=O (centres undefined) | inactive |
| CCCCNc1nc2ccccc2nc1NS(=O)(=O)c1cccs1 | inactive |
| OCCN(Cc1ccccc1)c1ncnc2sccc12 | inactive |
| CCOC(=O)N1CCN(C(=O)CN(c2ccc(C)c(C)c2)S(=O)(=O)c2ccccc2)CC1 | inactive |
| CC(C)c1ccc2c(c1)c(SC(C)(C)C)c(CC(C)(C)C(=O)O)n2Cc1ccc(Cl)cc1 | 7.08 µM (active) |

| SMILES | Potency |
| --- | --- |
| Cc1ccc(NC(=O)Cn2nc(C)c3ccccc3c2=O)cc1F | inactive |
| CC1CCCC(NC(=O)C2N(CCCN3CCCC3)C(=O)C3C(C(=O)Nc4ccc(Cl)cc4)C4C=CC32O4)C1C (centres undefined) | inactive |
| O=C(O)CC1(CC(=O)Nc2ccc3ccccc3c2)CCCCC1 | inactive |
| O=[N+]([O-])c1cc(-c2ccc(/C=N\n3cnnc3)o2)cc([N+](=O)[O-])c1 | 11.2 µM (active) |
| O=c1c2c3nc4ccccc4nc3n(Cc3ccccc3)c2ncn1Cc1ccco1 | 11.2 µM (active) |
| CCOc1ccc(NC(=O)N(CCCN2CCOCC2)Cc2cccnc2)cc1 | inactive |
| Cc1ccc(OCC(=O)Nc2ccc(N3CCCC3)cc2)cc1C | 10 µM (active) |
| Nc1cc(N)nc(SCC(=O)N2CCCCC2)n1 | inactive |
| Cc1cc(=O)oc(C)c1C(=O)NCCc1ccccc1 | inactive |
| O=C1c2ccccc2C(=O)N1CCCCn1c(=O)oc2ccccc21 | inactive |
| CN(C)CCCN1C(=O)C(=O)/C(=C(/O)c2ccncc2)C1c1cccnc1 (centres undefined) | inactive |
| Cc1ccc(C(=O)COC(=O)CNC(=O)CN2C(=O)c3ccccc3C2=O)cc1 | inactive |
| CCOC(=O)N1CCC(NC(=O)c2ccc(OC)c(CN3CC(=O)N4CCCC4C3=O)c2)CC1 (centres undefined) | inactive |
| CN(C)c1ccc(C(CN)c2c[nH]c3ccccc23)cc1 (centres undefined) | inactive |
| O=C1Nc2ccc(S(=O)(=O)N3CCCCCC3)c3cccc1c23 | inactive |
| NC(=O)CC(NC(=O)Cc1ccc(Br)cc1)c1ccc(N2CCC(Cc3ccccc3)CC2)c([N+](=O)[O-])c1 (centres undefined) | inactive |
| Cc1cccc(C)c1-n1cccc1/C=C1\SC(=S)N(c2cccc(C(=O)O)c2)C1=O | 7.94 µM (active) |
| O=C(NC(=S)N1CCCc2ccccc21)c1ccc([N+](=O)[O-])cc1 | inactive |
| CC1(C)CC(=O)C2=C(C1)Oc1ncn(CCCO)c(=N)c1C2c1ccccc1 (centres undefined) | inactive |
